According to PubChem BioAssay AID1822 (The Scripps Research Institute Molecular Screening Center, 2009):
Among all 290,000 compounds or so, about 3,500 (1.2%) were called active. This is one part of a sample in which actives are shown more often than they occur.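 Rule for the calls: active = inhibition above the campaign mean inhibition over all tested compounds plus 3 SD (cut at about 28% in these data); inactive = the rest.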

Each compound was assayed on M18 aspartyl aminopeptidase (Plasmodium falciparum 3D7) (assay: PfM18AAP inhibitors, malaria aminopeptidase, primary screen, biochemical, QFRET, recombinant enzyme (AID 1822;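 note: 0% = plate median of test compound wells and 100% = 2 mM ZnCl2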)). Conditions: H-Glu-NHMec fluorogenic cleavage, at 7.35 µM, active compounds read high.

inhibition, inactive:
COc1ccc(C(=O)NCc2nnc(SCC(=O)NC3=NCCS3)n2C)cc1 -2.4%, COc1cccc(OCC(=O)NNC(=O)c2cnccn2)c1 0.44%, COc1ccc(OC)c2sc(NC(=O)C3COc4ccccc4O3)nc12 (stereo unspecified) -7.49%, COc1cc(C2C(C(=O)c3ccco3)=C(O)C(=O)N2c2cc(C)on2)ccc1OCc1ccccc1 (stereo unspecified) 1.75%, CN(C)S(=O)(=O)c1cccc(NC(=S)NCc2ccc3c(c2)OCO3)c1 -10.4%, CCC(C)(C)NC(=O)C1c2ccccc2Oc2ccccc21 0.98%, COc1ccc(C(C)C)cc1S(=O)(=O)Nc1ncn[nH]1 8.59%, O=C(c1cccs1)N(Cc1cc2ccccc2[nH]c1=O)CC1CCCO1 (stereo unspecified) 2.59%, O=C(CSC1=Nc2ccccc2C2=NC(CC(=O)NCc3ccco3)C(=O)N12)NCc1ccco1 (stereo unspecified) 7.17%, O=C(Nc1ncc([N+](=O)[O-])s1)C1COc2ccccc2O1 (stereo unspecified) 12%, COc1cccc(NC(=O)N2CCC(NC(=O)C(Cc3cccc(C)c3)NC(C)=O)CC2)c1 (stereo unspecified) -1.52%, ONC(=Nc1ccc(Cl)cc1)c1ccccc1Cl 18.2%, O=[N+]([O-])c1ccc(N=Cc2c(O)ccc3ccccc23)cc1 -0.85%, Cc1ccc(CNC(=O)c2c(-c3ccccc3)noc2C)cc1 12.7%, O=C(CN1C(=O)c2cccnc2Oc2ccc(Cl)cc21)Nc1ccc(F)cc1 -4.17%, O=C(NNC(=O)c1ccc(Cl)cc1Cl)c1cccs1 -2.06%, O=C(c1cnc(Cl)c(Cl)c1)N1CCN(S(=O)(=O)c2ccc(F)cc2)CC1 -8.29%, CCCN1C2CCCC1CC(NC(=O)c1cccc(OC)c1)C2 (stereo unspecified) -5.08%, CCOc1ccc(N/C=C/C(=O)c2ccccc2)cc1 0.48%, CC(=O)N/N=C/c1cc2c(cc1[N+](=O)[O-])OCO2 6.95%, O=S(=O)(Nc1ccccc1Br)c1cccs1 -3.63%, C[C@H](C(=O)CC(=O)OC(C)(C)C)[C@H](O)c1ccc(C(F)(F)F)cc1 2.4%, Cc1ccc(N(C(=O)c2snc(C(N)=O)c2N)C(C(=O)NCC2CCCO2)c2c[nH]c3ccccc23)cc1 (stereo unspecified) 2.71%, CCOC(=O)[C@@H]1[C@H]2COc3cc(OC)ccc3[C@@H]2N2C(=O)N(c3cccc(C)c3)C(=O)[C@@]12C -13.2%, Cc1cc(F)ccc1N1CCC(N2CCN(C)C(CCO)C2)CC1 (stereo unspecified) -5.24%, CC1(C)CC(=O)C=C(Nc2ccccc2)C1 -2.72%, O=C(CCc1ccccc1)Nc1ncc([N+](=O)[O-])s1 4.6%, O=C(N/N=C/c1c[nH]c2ccccc12)c1cc2ccccc2o1 -7.84%, CC(C)CCNC(=O)c1ccc2c(Cl)c3c(nc2c1)CCC3 -8.56%, COc1ccc(Nc2cc(Sc3ccc(OC)cc3)ncn2)cc1 2.95%, Cc1nn(-c2ccccc2)c(C)c1NC(=O)COc1ccc(Cl)cc1Cl -6.26%, CCCn1c2ccccc2c2cnn(CC(=O)NCCCN3CCCCC3CC)c(=O)c21 (stereo unspecified) 2.69%, Cc1ccc(NC2CCCN(C(=O)CCC3(C)CC3)C2)cc1C (stereo unspecified) 12.1%, CC(=O)Oc1ccc(N(C(C)=O)S(=O)(=O)c2ccc3ccccc3c2)cc1Br -1.42%, N#Cc1ccc(C(c2nnnn2CCc2ccccc2)N2CCCCCC2)cc1 (stereo unspecified) -9.05%, CCn1c(CSCc2c(Cl)cccc2Cl)n[nH]c1=S 14.7%, Cc1cc(C)n2nc(CNS(=O)(=O)c3c(F)c(F)c(F)c(F)c3F)nc2n1 2.95%, COc1cccc(C(=O)Nc2nnc(S(=O)(=O)N(C)c3ccccc3)s2)c1 -1.4%, O=C(CSC(=S)N1CCOCC1)c1ccccc1 4.44%, Cc1cc(C)nc(NS(=O)(=O)c2ccc(N3C(=O)C4CCCCC4C3=O)cc2)n1 (stereo unspecified) -7.47%, COc1cc(SC)ccc1C(=O)N(Cc1ccccc1)c1ccccc1 0.45%, Oc1c(Br)cccc1/C=N/Nc1c(F)c(F)c(F)c(F)c1F -1.11%, Cc1occc1C(=O)N/N=C/c1ccc(-c2cccc([N+](=O)[O-])c2)o1 9.99%, COc1cc(COCC(O)CN2CCN(Cc3ccc4c(c3)OCO4)CC2)cc(OC)c1OC (stereo unspecified) 1.06%, O=C1C2C3C=CC(C4CC34)C2C(=O)N1/N=C/c1ccc(-c2ccccc2[N+](=O)[O-])o1 (stereo unspecified) -5.14%, O=c1c2cc(-c3ccccc3)sc2nc2n1N=C(c1cccs1)CS2 6.06%, CCOc1cc(NC(=O)c2cnccn2)c(OCC)cc1NC(=O)c1ccc(C)cc1 5.95%, Cc1ccc(S(=O)(=O)NNC(=O)/C=C/c2cccc(F)c2)cc1 12.8%, NS(=O)(=O)c1ccc(CCNC(=O)c2nc(CS(=O)(=O)c3ccc(Cl)cc3)no2)cc1 -4.83%, COc1cc(CNCc2ccc3c(c2)OCO3)c([N+](=O)[O-])cc1OC 13.5%, Cc1ccc(CNC(=O)[C@@H](NC(=O)Cc2ccccc2)C(C)C)cc1 5.66%, Cc1ccc(S(=O)(=O)NNC(=O)Nc2cccc3ccccc23)cc1 10.5%, S=C(NCCCc1ccccc1)Nc1ccc(Br)cc1 -6.24%, Cc1nn(CC(=O)NC2CCCCC2)c(=O)c2cccn12 -6.41%, O=C(COc1ccccc1Cl)Nc1ccc(C(=O)c2ccc(C(=O)O)cc2)cc1 -8.1%, CCOC(=O)c1sc(/N=C/C2=C(O)CC(C)(C)CC2=O)c(C(=O)OCC)c1C -7.73%, N#Cc1cccc(CSc2ncnc(N)n2)c1 3.53%, O=C(CSc1nccc(=O)[nH]1)Nc1ccc(N2CCOCC2)c(Cl)c1 2.24%, Cc1nc2nc(COc3ccccc3)[nH]n2c(=O)c1Cc1ccccc1 5.29%, O=C(N/N=C/c1c[nH]c2ccccc12)c1ccccc1O 9.89%, COc1ccc(CNC(=O)CN(C(=O)c2csnn2)c2cnc3ccccc3c2)cc1 3.77%, CCc1[nH]nc(C(=O)N2CCCC(CO)(Cc3ccc(F)cc3F)C2)c1C (stereo unspecified) -13.6%, CCN(CC)c1ccc2cc(C(N)=O)/c(=N\NC(=O)c3ccncc3)oc2c1 17.2%, COc1cccc2cc(C(=O)N(C)C)c(=O)oc12 -12.7%, CCOc1ccccc1NC(=O)c1cccnc1 -12.7%, O=C(c1cccc(-n2cccc2)c1)N1CCN(S(=O)(=O)c2ccc(F)cc2)CC1 14.4%, COc1cc(/C=N/NC(=O)Cc2ccccc2)cc(OC)c1OC 0.54%, O=C(NCCN1CCOC1=O)C1CCC(=O)N(CCc2ccc(Cl)cc2)C1 (stereo unspecified) -13.3%, NS(=O)(=O)c1ccc(NC(=S)N2CCCC2)cc1 0.47%, Cc1ccc(-c2noc(CN3CCN(Cc4ccccc4)CC3)n2)cc1 -2.79%, O=C(O)c1cccc2c1C(=O)N(C1CCCC1)C2 -3.09%, COc1ccc2nc(Nc3nc(-c4ccncc4)cs3)sc2c1 -1.76%, COc1ccccc1-c1nnc(SCC(=O)Nc2ccccc2)o1 17.1%, O=C(Nc1sc2c(c1C(=O)O)CCC2)c1ccccc1F -1.52%, O=c1cc(Cl)c2ccccc2n1-c1ccccc1 1.05%, Cc1ccc2occ(/C=N/NC(=O)c3ccccc3C)c(=O)c2c1 6.11%, CCN1CCN(c2cc3nc(C)n(Cc4ccccc4)c(=O)c3cc2NC(=O)c2ccccc2F)CC1 -2.2%, CNc1nnc(-c2ccco2)s1 -6.9%

inhibition, active:
Oc1ccc(N2CCN(C(=S)NCc3ccccc3)CC2)cc1 36.6%, Cc1ccc2nc(-c3cccc(Br)c3)cc(C(=O)Nn3cnnc3)c2c1 60.7%, CCOc1cccc(/C=N/NC(=S)NCCN2CCOCC2)c1O 37.6%, COc1ccc(N2CCN(C(=S)Nc3ccc(S(N)(=O)=O)cc3)CC2)cc1 46.7%, COc1cccc(/C=N/Nc2cc(C)nc(-c3ccccc3O)n2)c1O 52.7%, Cc1cc2c(C)nc(N/N=C/c3ccccc3)nc2o1 37.1%, Cc1nccn1CC(=O)N/N=C/c1ccc(O)c(O)c1 59.7%, Cc1ccc(NC(=O)c2c(NC(=O)CCC(=O)O)sc3c2CCCCC3)cc1 36.1%, O=c1[nH]c(=S)[nH]c2[nH]c(=S)[nH]c12 43.7%, O=[N+]([O-])c1ccc(N2CCN(c3ccc(O)cc3)CC2)c(Cl)c1 36%, O=c1[nH]n(-c2ccc([N+](=O)[O-])cc2)c(=O)c2ccccc12 34.9%, O=C(CN1CCN(S(=O)(=O)c2cc(Cl)ccc2Cl)CC1)c1ccc(O)c(O)c1 71.5%, O=C(Nn1cnnc1)c1ccc([N+](=O)[O-])cc1 30.2%, O=C(N/N=C/c1coc2ccccc2c1=O)c1cc2ccccc2o1 36.8%, COc1ccc2c(c1)C(C)=CC(C)(C)N2C(=O)Nc1ccccc1 34.2%, C/C(=C\C(=O)c1ccccc1)Nc1cccc(O)c1 31%, Oc1ccc(-c2csc(Nc3cccnc3)n2)cc1 55.7%, Cn1c2ccc(F)cc2c2nnc(NN)nc21 30.3%
